Experimental data published in PubChem BioAssay (NCI).
Compounds without any hit were thinned out: in the full panel of roughly 83,000, 20% have a hit.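 Single-dose data. Exposure time 48 hours. Values below 10 considered active.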 Activity calls are given as the source filed them.

Key:
Test in all cases: NCI-60 one-dose screen, 48 h (100 = growth as untreated, 0 = no growth, -100 = all killed)
Conditions in all cases: 10 µM unless noted
DU-145 prostate = test system: DU-145 prostate
K-562 leukemia = test system: K-562 leukemia
MALME-3M melanoma = test system: MALME-3M melanoma
MDA-MB-231 breast = test system: MDA-MB-231 breast
RXF 393 renal = test system: RXF 393 renal
SF-268 CNS = test system: SF-268 CNS
SF-295 CNS = test system: SF-295 CNS
SF-539 CNS = test system: SF-539 CNS
UACC-257 melanoma = test system: UACC-257 melanoma
M14 melanoma = test system: M14 melanoma

Measured: growth

C=C(C)[C@@H]1CCC[C@]2(COS(=O)(=O)c3ccc(C)cc3)CC[C@]3(C)[C@@H](CC[C@@H]4[C@@]5(C)CCCNC(C)(C)[C@@H]5CC[C@]43C)[C@@H]12
inactive: SF-268 CNS 48.2% | SF-539 CNS 71.9% | UACC-257 melanoma 58.5%
active: DU-145 prostate 0.903% | K-562 leukemia -33.4% | MALME-3M melanoma 4.1% | MDA-MB-231 breast -10.3% | RXF 393 renal -79.9% | SF-295 CNS -11.5% | M14 melanoma -20.6%

Cc1ccc2c(Cn3cc(CSc4nc5ccccc5o4)nn3)cc(=O)oc2c1
inactive: DU-145 prostate 111% | K-562 leukemia 98.4% | MALME-3M melanoma 104% | MDA-MB-231 breast 106% | RXF 393 renal 98.6% | SF-268 CNS 103% | SF-295 CNS 110% | SF-539 CNS 101% | UACC-257 melanoma 104% | M14 melanoma 114%

COc1ccc(C(C)=O)cc1S(=O)(=O)Nc1c(N)nc(SC)[nH]c1=O
inactive: DU-145 prostate 107% | K-562 leukemia 93% | MALME-3M melanoma 96.4% | MDA-MB-231 breast 111% | RXF 393 renal 107% | SF-268 CNS 96.1% | SF-295 CNS 98.1% | SF-539 CNS 108% | UACC-257 melanoma 103% | M14 melanoma 94.8%

Fc1ccc(CNc2c3ccccc3nc3ccccc23)c(F)c1
inactive: DU-145 prostate 50.9% | K-562 leukemia 22.5% | MALME-3M melanoma 69.5% | MDA-MB-231 breast 44.4% | RXF 393 renal 34.5% | SF-268 CNS 68.6% | SF-295 CNS 40.4% | SF-539 CNS 32.4% | UACC-257 melanoma 68.9% | M14 melanoma 55.3%

O=C(Nc1ccc(Oc2cccc(Cl)c2)c(Cl)c1)c1cccnc1
inactive: DU-145 prostate 16.1% | K-562 leukemia 11.1% | MALME-3M melanoma 50.1% | MDA-MB-231 breast 59% | SF-268 CNS 53.4% | SF-295 CNS 41.4% | UACC-257 melanoma 64.2% | M14 melanoma 21.8%
active: RXF 393 renal -0.145% | SF-539 CNS -8.37%

Cc1nc2sc(C(=O)Nc3ccc(Br)cc3)c(N)c2cc1C(O)c1ccccc1 (stereo not given)
inactive: DU-145 prostate 81.7% | K-562 leukemia 12.1% | MALME-3M melanoma 63.9% | MDA-MB-231 breast 57.9% | RXF 393 renal 86.6% | SF-268 CNS 75.8% | SF-295 CNS 69.5% | SF-539 CNS 66.7% | UACC-257 melanoma 61.8% | M14 melanoma 38.9%

Cn1cc(-c2nonc2-c2cn(C)c3ccccc23)c2ccccc21
inactive: DU-145 prostate 16.3% | MALME-3M melanoma 53.4% | MDA-MB-231 breast 23.2% | SF-268 CNS 48.1% | SF-295 CNS 17.5% | UACC-257 melanoma 65.7%
active: K-562 leukemia 9.77% | RXF 393 renal 1.39% | SF-539 CNS -21.6% | M14 melanoma 6.28%

C=C(C)[C@@H]1CC[C@]2(CO)CC[C@]3(C)[C@H](CC[C@@H]4[C@@]5(C)CC[C@H](NCO)C(C)(C)[C@@H]5CC[C@]43C)[C@@H]12
active: DU-145 prostate -69.2% | K-562 leukemia 0.949% | MALME-3M melanoma -81.2% | MDA-MB-231 breast -86.2% | RXF 393 renal -79.3% | SF-539 CNS -95.6% | UACC-257 melanoma -51.6% | M14 melanoma -62.2%
inactive: SF-268 CNS 59.1% | SF-295 CNS 57.4%

O=S(=O)(Nc1ccc(F)cc1F)c1ccc(-c2cnc(C3CC3)o2)cc1
active: RXF 393 renal -1.92% | SF-539 CNS 1.19% | M14 melanoma 4.25%
inactive: DU-145 prostate 40.7% | K-562 leukemia 18.2% | MALME-3M melanoma 34.8% | MDA-MB-231 breast 53% | SF-268 CNS 44.6% | SF-295 CNS 30.7% | UACC-257 melanoma 64%

Nc1ncc(-c2ccc3ncnc(Nc4cccc(Cl)c4)c3c2)cn1
inactive: DU-145 prostate 28.9% | K-562 leukemia 58.2% | MALME-3M melanoma 40.4% | MDA-MB-231 breast 42.1% | RXF 393 renal 25.2% | SF-268 CNS 42% | SF-295 CNS 44.2% | SF-539 CNS 54.2% | UACC-257 melanoma 65.7% | M14 melanoma 60.6%

C#CCOc1cccc(Nc2ncnc3ccc(NC(=O)C=C)cc23)c1
inactive: DU-145 prostate 24.1% | K-562 leukemia 46% | MALME-3M melanoma 60.8% | MDA-MB-231 breast 54% | SF-268 CNS 40.2% | SF-295 CNS 66.2% | SF-539 CNS 32.1% | UACC-257 melanoma 54.9% | M14 melanoma 51.4%
active: RXF 393 renal 2.49%

O=C1c2ccccc2-c2c1c1c(=O)[nH]c3ccccc3c1n2Cc1ccccc1
inactive: DU-145 prostate 79% | K-562 leukemia 63.3% | MALME-3M melanoma 14% | MDA-MB-231 breast 62% | RXF 393 renal 25.2% | SF-268 CNS 50.7% | SF-295 CNS 60.3% | SF-539 CNS 55.7% | UACC-257 melanoma 74.9% | M14 melanoma 84.2%

O=C(Nc1nc2ccc(C(=O)N3CCN(/C=C/c4ccccc4)CC3)cc2s1)c1ccc(NCCc2ccccc2)c([N+](=O)[O-])c1
inactive: DU-145 prostate 70.7% | MDA-MB-231 breast 66% | RXF 393 renal 53.2% | SF-268 CNS 63.2% | SF-295 CNS 45.7% | SF-539 CNS 71.7% | UACC-257 melanoma 37.3% | M14 melanoma 12.9%
active: K-562 leukemia -18.7% | MALME-3M melanoma -0.217%

COC(=O)CC[C@@H]1O[C@@H](c2cccc(C(F)(F)F)c2)[C@@H](O)[C@H]1O
inactive: DU-145 prostate 103% | K-562 leukemia 112% | MALME-3M melanoma 99.1% | MDA-MB-231 breast 108% | RXF 393 renal 95.3% | SF-268 CNS 101% | SF-295 CNS 104% | SF-539 CNS 97.2% | UACC-257 melanoma 106% | M14 melanoma 102%

COc1ccc(NC(=O)c2sc3nc(C)c(C(=O)/C=C/c4ccccc4)cc3c2N)cc1
active: RXF 393 renal -1.08%
inactive: DU-145 prostate 26.5% | K-562 leukemia 14.4% | MALME-3M melanoma 97.3% | MDA-MB-231 breast 60.8% | SF-268 CNS 28.7% | SF-295 CNS 48.8% | SF-539 CNS 38.2% | UACC-257 melanoma 98.3% | M14 melanoma 61.5%

CCn1cc(C(=O)O)c(=O)c2cc(F)c(N3CCN(CC(=O)Nc4ccc(S(=O)(=O)Nc5nccc(C)n5)cc4)C(C)C3)c(F)c21 (stereo not given)
inactive: DU-145 prostate 105% | K-562 leukemia 105% | MALME-3M melanoma 111% | MDA-MB-231 breast 100% | RXF 393 renal 99% | SF-268 CNS 98.3% | SF-295 CNS 104% | SF-539 CNS 99.2% | UACC-257 melanoma 114% | M14 melanoma 103%

CC(=O)N1N=C(c2ccc(C(F)(F)F)c(F)c2)CC1c1[nH]c(C)c(C(=O)NCC(F)(F)F)c1C (stereo not given)
inactive: DU-145 prostate 85.5% | K-562 leukemia 97.6% | MALME-3M melanoma 43.5% | MDA-MB-231 breast 38.8% | RXF 393 renal 31% | SF-268 CNS 60.7% | SF-295 CNS 70.9% | SF-539 CNS 56.3% | UACC-257 melanoma 91.6% | M14 melanoma 78.8%

Nc1ncnc2c1N=C(c1ccc(Br)cc1)CC(c1cccc(Nc3ccnc4cc(C(F)(F)F)ccc34)c1)N2 (stereo not given)
inactive: DU-145 prostate 85.6% | K-562 leukemia 23% | MALME-3M melanoma 76.8% | MDA-MB-231 breast 55.9% | RXF 393 renal 38.5% | SF-268 CNS 55.5% | SF-295 CNS 52.2% | SF-539 CNS 70.8% | UACC-257 melanoma 66.6% | M14 melanoma 60.1%

Cn1c(I)c(C#CCO[Si](C)(C)C(C)(C)C)c(=O)[nH]c1=O
active: K-562 leukemia 2.55% | MALME-3M melanoma -51.2% | RXF 393 renal -15.3%
inactive: DU-145 prostate 99.9% | MDA-MB-231 breast 91.5% | SF-268 CNS 105% | SF-295 CNS 101% | SF-539 CNS 104% | UACC-257 melanoma 96.6% | M14 melanoma 83.1%

C=CC[Se]C(=O)Cc1c(C)n(C(=O)c2ccc(Cl)cc2)c2ccc(OC)cc12
inactive: K-562 leukemia 25.9% | SF-268 CNS 15.3%
active: DU-145 prostate -35.6% | MALME-3M melanoma -23.4% | MDA-MB-231 breast -56% | RXF 393 renal -57.5% | SF-295 CNS -28.8% | SF-539 CNS -89.5% | UACC-257 melanoma -34.8% | M14 melanoma -35.4%

CC(C)=CCCC(C)c1ccc(C)c2c1OCN(CCCCCO)C2 (stereo not given)
inactive: DU-145 prostate 109% | K-562 leukemia 31.1% | MALME-3M melanoma 93.6% | MDA-MB-231 breast 93.4% | RXF 393 renal 90.1% | SF-268 CNS 97.5% | SF-295 CNS 110% | SF-539 CNS 84.5% | UACC-257 melanoma 78.4% | M14 melanoma 84.2%

CC1CCN(S(=O)(=O)c2ccc(S(=O)(=O)N3CCCC(c4nc5c(nnn5Cc5cccc(Cl)c5)c(=O)[nH]4)C3)cc2)CC1 (stereo not given)
inactive: DU-145 prostate 59.8% | K-562 leukemia 20.1% | MALME-3M melanoma 46.7% | MDA-MB-231 breast 73% | RXF 393 renal 15.8% | SF-268 CNS 51.9% | SF-295 CNS 63.6% | SF-539 CNS 49.7% | UACC-257 melanoma 54.2% | M14 melanoma 16.9%

C=C1C(=O)O[C@H]2[C@H]1CC/C(COC(=O)/C=C\C(=O)NCc1ccc(Cn3c(=O)sn(CCI)c3=O)cc1)=C\CC[C@@]1(C)O[C@@H]21
inactive: DU-145 prostate 34.4% | MDA-MB-231 breast 64.6% | RXF 393 renal 11.6% | SF-268 CNS 70.2% | SF-295 CNS 105% | SF-539 CNS 52% | UACC-257 melanoma 67.7% | M14 melanoma 36.2%
active: K-562 leukemia 4.34% | MALME-3M melanoma -30%

C=CCn1c(C)nc2ccc(Nc3nc(Nc4ccc5nc(C)n(CC=C)c5c4)c4ccccc4n3)cc21
active: DU-145 prostate -67.6% | K-562 leukemia -43.5% | MALME-3M melanoma -78.9% | MDA-MB-231 breast -78.8% | RXF 393 renal -80.7% | SF-268 CNS -32.4% | SF-295 CNS -67.5% | SF-539 CNS -93.8% | UACC-257 melanoma -87.6% | M14 melanoma -88.4%

COc1cc(/C=C/C(=O)c2ccc(F)cc2)ccc1OCCCCOc1ccc(/C=C/C(=O)c2c(C)nc3ccccc3c2C)cc1OC
inactive: DU-145 prostate 157% | K-562 leukemia 62.2% | MALME-3M melanoma 105% | MDA-MB-231 breast 91.5% | SF-268 CNS 127% | SF-295 CNS 98.8% | SF-539 CNS 138% | UACC-257 melanoma 70.3% | M14 melanoma 103%
active: RXF 393 renal -10.5%

O=C(CSc1nc2sc3c(c2c(=O)n1-c1ccccc1)CCCCC3)N/N=C/c1cccc([N+](=O)[O-])c1
active: SF-539 CNS 0.0053%
inactive: DU-145 prostate 16.5% | K-562 leukemia 56.3% | MALME-3M melanoma 74.6% | MDA-MB-231 breast 51.1% | RXF 393 renal 61.5% | SF-268 CNS 44.3% | SF-295 CNS 76.3% | UACC-257 melanoma 66.1% | M14 melanoma 71.1%
